Experimental data reported in article PMC11995724, “Antibiotic target discovery by integrated phenotypic and activity-based profiling of electrophilic fragments” (Cell chemical biology, 2025).
The whole screen tested about 3,200 compounds, of which about 110 (3.4%) showed an effect of 50% or more. What follows is part of a selection rich in strong results, with near analogues and random picks from the rest.

Each compound was assayed on T1, V. cholerae SAD30. Details: relative growth, OD600, LB; 25 µM; inhibitor.
T1 construct: SAD30
Design: species or system S. aureus MSSA476 (TSB) or V. cholerae SAD30 (LB); 384-well bacterial growth screen at 25 uM, OD600 relative to DMSO control
`CC(Cl)C(=O)N1CCCC(n2ccc(C(F)(F)F)n2)C1` (centres unmarked) [7-A08, 2-chloro-1-{3-[3-(trifluoromethyl)-1H-pyrazol-1-yl]piperidin-1-yl}propan-1-one] was tested, and the “% of control remaining” value was 84.3218%. In the case of `C=CC(=O)NC(c1nc(C)cs1)C1CC1` (centres unmarked) [3-D21, N-[cyclopropyl(4-methyl-1,3-thiazol-2-yl)methyl]prop-2-enamide], the “% of control remaining” value is reported as 100.912%. `Cc1ccc(N2C(=O)C=CC2=O)c(C)c1` [10-N07, 1-(2,4-dimethylphenyl)-2,5-dihydro-1H-pyrrole-2,5-dione] was tested, and the “% of control remaining” value was 22.5989%. `N#CC(=Cc1cc([N+](=O)[O-])ccc1Cl)C(N)=O` [8-F21, 3-(2-chloro-5-nitrophenyl)-2-cyanoprop-2-enamide] was tested, and the “% of control remaining” value was 76.0707%. In the case of `C=CC(=O)N(CC)Cc1nc2ccsc2c(=O)[nH]1` [3-P16, N-ethyl-N-({4-oxo-3H,4H-thieno[3,2-d]pyrimidin-2-yl}methyl)prop-2-enamide], the “% of control remaining” value is reported as 108.146%. `CC(Cl)C(=O)N[C@H]1C[C@H](C)S(=O)(=O)c2sccc21` (stereo partly drawn) [6-B22, 2-chloro-N-[(2S,4S)-2-methyl-1,1-dioxo-2H,3H,4H-1lambda6-thieno[2,3-b]thiopyran-4-yl]propanamide] was tested, and the “% of control remaining” value was 103.289%. `O=C(CCl)Cc1c(F)cccc1Cl` [10-D20, 1-chloro-3-(2-chloro-6-fluorophenyl)propan-2-one] was tested, and the “% of control remaining” value was 36.1582%. `Cc1cc(C(=O)C(C)Cl)c(C)n1-c1ccc(OC(F)F)cc1` (stereo not drawn) [10-E10, 2-chloro-1-{1-[4-(difluoromethoxy)phenyl]-2,5-dimethyl-1H-pyrrol-3-yl}propan-1-one] was tested, and the “% of control remaining” value was 97.7206%. For `C=CC(=O)N1CCCC(CS(=O)(=O)NC)C1` (stereo not drawn) [2-E18, N-methyl-1-[1-(prop-2-enoyl)piperidin-3-yl]methanesulfonamide], the “% of control remaining” value was 95.4453%. `Cc1cc(C(=O)CCl)c(F)cc1F` [10-O03, 2-chloro-1-(2,4-difluoro-5-methylphenyl)ethan-1-one] was tested, and the “% of control remaining” value was 34.9114%. For `O=C(CCl)N(Cc1ccc(Cl)cc1)C12CC3CC(CC(C3)C1)C2` [4-H07, N-(adamantan-1-yl)-2-chloro-N-[(4-chlorophenyl)methyl]acetamide], the “% of control remaining” value was 55.3806%. `CC(C)Oc1ccc2[nH]cc(C(=O)CCl)c2c1` [10-E03, 2-chloro-1-[5-(propan-2-yloxy)-1H-indol-3-yl]ethan-1-one] was tested, and the “% of control remaining” value was 105.669%. For `CSc1cccc(-n2c(C)cc(C(=O)CCl)c2C)c1` [10-J16, 2-chloro-1-{2,5-dimethyl-1-[3-(methylsulfanyl)phenyl]-1H-pyrrol-3-yl}ethan-1-one], the “% of control remaining” value was 105.825%. With `C=CC(=O)N1CCC(C(=O)N[C@H]2CCC[C@H]2O)CC1` [2-K04, N-[(1S,2R)-2-hydroxycyclopentyl]-1-(prop-2-enoyl)piperidine-4-carboxamide] the “% of control remaining” value was 95.9085%. In the case of `O=C(CCl)c1ccoc1` [10-O09, 2-chloro-1-(furan-3-yl)ethan-1-one], the “% of control remaining” value is reported as 123.281%. In the case of `O=C(CCl)Cc1ccc(F)cc1F` [10-G17, 1-chloro-3-(2,4-difluorophenyl)propan-2-one], the “% of control remaining” value is reported as 31.4826%. For `C=CC(=O)N(Cc1cn2ccccc2n1)C1CC1` [3-J21, N-cyclopropyl-N-({imidazo[1,2-a]pyridin-2-yl}methyl)prop-2-enamide], the “% of control remaining” value was 90.3253%. In the case of `CCOC(=O)c1c(NC(=O)CCl)sc(C)c1C` [4-O15, ethyl 2-(2-chloroacetamido)-4,5-dimethylthiophene-3-carboxylate], the “% of control remaining” value is reported as 102.998%. In the case of `COc1ccc([N+](=O)[O-])cc1NC(=O)CCl` [4-P17, 2-chloro-N-(2-methoxy-5-nitrophenyl)acetamide], the “% of control remaining” value is reported as 111.969%. In the case of `Cn1nc(C(F)(F)F)cc1CN(C(=O)CCl)C1CCCC1` [5-C16, 2-chloro-N-cyclopentyl-N-{[1-methyl-3-(trifluoromethyl)-1H-pyrazol-5-yl]methyl}acetamide], the “% of control remaining” value is reported as 89.1037%. In the case of `C=CC(=O)Nc1cc(NC(=O)C2(OC)CCOC2)ccc1F` (centres unmarked) [3-D05, N-[4-fluoro-3-(prop-2-enamido)phenyl]-3-methoxyoxolane-3-carboxamide], the “% of control remaining” value is reported as 99.5001%. In the case of `C=CC(=O)N1CCC(c2nc(C3CC3)no2)C1` (centres unmarked) [2-E09, 1-[3-(3-cyclopropyl-1,2,4-oxadiazol-5-yl)pyrrolidin-1-yl]prop-2-en-1-one], the “% of control remaining” value is reported as 93.9014%. In the case of `COc1cc(OC)c(C(=O)CCl)c(OC)c1` [10-L04, 2-chloro-1-(2,4,6-trimethoxyphenyl)ethan-1-one], the “% of control remaining” value is reported as 98.344%. In the case of `COCCNC(=O)C(C#N)=Cc1sccc1C` [9-M17, 2-cyano-N-(2-methoxyethyl)-3-(3-methylthiophen-2-yl)prop-2-enamide], the “% of control remaining” value is reported as 85.9959%. In the case of `CCc1ccc(NC(=O)C(C#N)=Cc2cccnc2)cc1` [8-G04, 2-cyano-N-(4-ethylphenyl)-3-(pyridin-3-yl)prop-2-enamide], the “% of control remaining” value is reported as 83.8205%. For `O=C1CCc2cc(C(=O)CCl)ccc2N1` [10-M03, 6-(2-chloroacetyl)-1,2,3,4-tetrahydroquinolin-2-one], the “% of control remaining” value was 23.534%. In the case of `Cc1ccc2nc(-c3ccc(N4C(=O)C=CC4=O)cc3)sc2c1` [10-K18, 1-[4-(6-methyl-1,3-benzothiazol-2-yl)phenyl]-2,5-dihydro-1H-pyrrole-2,5-dione], the “% of control remaining” value is reported as 99.1233%. In the case of `CCc1ccc(CC)c(C(=O)CCl)c1` [10-H14, 2-chloro-1-(2,5-diethylphenyl)ethan-1-one], the “% of control remaining” value is reported as 95.8504%. `Cc1c(Cl)cccc1N1C(=O)C=CC1=O` [10-B17, 1-(3-chloro-2-methylphenyl)-2,5-dihydro-1H-pyrrole-2,5-dione] was tested, and the “% of control remaining” value was 23.3781%. For `CC(Cl)C(=O)N1Cc2ccccc2OCC1C` (centres unmarked) [7-F11, 2-chloro-1-(3-methyl-2,3,4,5-tetrahydro-1,4-benzoxazepin-4-yl)propan-1-one], the “% of control remaining” value was 75.731%. `C=CC(=O)N1CCC(NC(C)=O)(c2noc(C)n2)C1` (centres unmarked) [2-G16, N-[3-(5-methyl-1,2,4-oxadiazol-3-yl)-1-(prop-2-enoyl)pyrrolidin-3-yl]acetamide] was tested, and the “% of control remaining” value was 100.077%. `COC(=O)c1sccc1N1C(=O)C=CC1=O` [10-A07, methyl 3-(2,5-dioxo-2,5-dihydro-1H-pyrrol-1-yl)thiophene-2-carboxylate] was tested, and the “% of control remaining” value was 26.4952%. For `O=C(CCl)c1ccc(O)cc1O` [10-C14, 2-chloro-1-(2,4-dihydroxyphenyl)ethan-1-one], the “% of control remaining” value was 100.682%. `Cn1cc(C(=O)CCl)nn1` [10-M19, 2-chloro-1-(1-methyl-1H-1,2,3-triazol-4-yl)ethan-1-one] was tested, and the “% of control remaining” value was 0%. With `C=CC(=O)NCC(c1c(F)cccc1F)N1CC(C)OC(C)C1` (stereo not drawn) [1-I13, N-[2-(2,6-difluorophenyl)-2-(2,6-dimethylmorpholin-4-yl)ethyl]prop-2-enamide] the “% of control remaining” value was 82.5112%. In the case of `CN1C=C(C(F)(F)F)C=CC1=C(C#N)C(=O)Nc1ccccc1F` [8-H20, 2-cyano-N-(2-fluorophenyl)-2-[1-methyl-5-(trifluoromethyl)-1,2-dihydropyridin-2-ylidene]acetamide], the “% of control remaining” value is reported as 66.9613%. In the case of `CC(C)c1ccc(CCNC(=O)CCl)cc1` [6-I16, 2-chloro-N-{2-[4-(propan-2-yl)phenyl]ethyl}acetamide], the “% of control remaining” value is reported as 91.9139%. With `N#CC(=Cc1ccc(O)cc1)C(=O)NCCc1c(F)cccc1F` [9-I16, 2-cyano-N-[2-(2,6-difluorophenyl)ethyl]-3-(4-hydroxyphenyl)prop-2-enamide] the “% of control remaining” value was 83.8205%. With `O=C(CCl)Cc1c(Cl)cccc1Cl` [10-K15, 1-chloro-3-(2,6-dichlorophenyl)propan-2-one] the “% of control remaining” value was 45.6653%. With `COc1ccccc1CNC(=O)C(C)Cl` (stereo not drawn) [5-M21, 2-chloro-N-[(2-methoxyphenyl)methyl]propanamide] the “% of control remaining” value was 101.376%. In the case of `CC(Cl)C(=O)N1CCN(C(=O)Cc2cccc(Cl)c2)C(C)C1` (stereo not drawn) [7-E20, 2-chloro-1-{4-[2-(3-chlorophenyl)acetyl]-3-methylpiperazin-1-yl}propan-1-one], the “% of control remaining” value is reported as 74.6737%. In the case of `CC(Cl)C(=O)c1ccc(F)c(F)c1` (stereo not drawn) [10-A17, 2-chloro-1-(3,4-difluorophenyl)propan-1-one], the “% of control remaining” value is reported as 103.955%. In the case of `CCn1cc(N2C(=O)C=CC2=O)cn1` [10-I21, 1-(1-ethyl-1H-pyrazol-4-yl)-2,5-dihydro-1H-pyrrole-2,5-dione], the “% of control remaining” value is reported as 56.731%. For `C=CC(=O)NCc1cscn1` [1-I07, N-[(1,3-thiazol-4-yl)methyl]prop-2-enamide], the “% of control remaining” value was 90.1345%. `C=CC(=O)NCCn1nc(C)cc1C` [3-M13, N-[2-(3,5-dimethyl-1H-pyrazol-1-yl)ethyl]prop-2-enamide] was tested, and the “% of control remaining” value was 97.7357%. With `O=C(CCl)c1ccc(Cl)c(Cl)c1` [10-L16, 2-chloro-1-(3,4-dichlorophenyl)ethan-1-one] the “% of control remaining” value was 0%. In the case of `COc1ccc(C2=NN(C(=O)CCl)C(c3ccc(F)cc3)C2)cc1` (stereo not drawn) [4-M20, 2-chloro-1-[5-(4-fluorophenyl)-3-(4-methoxyphenyl)-4,5-dihydro-1H-pyrazol-1-yl]ethan-1-one], the “% of control remaining” value is reported as 100.927%. With `CN(CC(=O)Nc1cccc(Cl)c1)C(=O)CCl` [5-F18, 2-chloro-N-{[(3-chlorophenyl)carbamoyl]methyl}-N-methylacetamide] the “% of control remaining” value was 84.0601%. `COc1ccc(CCN2C(=O)C=CC2=O)cc1OC` [10-H07, 1-[2-(3,4-dimethoxyphenyl)ethyl]-2,5-dihydro-1H-pyrrole-2,5-dione] was tested, and the “% of control remaining” value was 98.344%. For `CC(Cl)C(=O)N1CCn2c(C#N)ccc2C1C` (stereo not drawn) [6-F22, 2-(2-chloropropanoyl)-1-methyl-1H,2H,3H,4H-pyrrolo[1,2-a]pyrazine-6-carbonitrile], the “% of control remaining” value was 96.0091%.
